Calls of active or inactive are those of the source. How the source made its calls: active means hit-call score of the fitted dose curve at least 0.9, where 1 is the maximum; inactive means score below 0.9.
Columns and labels:
Conditions in all cases: mRNA level, 48 h; actives raise or lower the signal
[1] = read-out: Alpha-fetoprotein (AFP) gene, AFP (gene 174); experiment: LTEA_HepaRG_AFP: Life Technologies and Expression Analysis (LTEA) Assay for Alpha-fetoprotein (AFP) gene using HepaRG (AID 2283472)
Summary of the method: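 Human HepaRG cells plated 48 h, then switched to serum-free induction medium and exposed in duplicate for 48 h to 8-point half-log series from 100 uM in 0.5% DMSO. AFP mRNA by qRT-PCR, normalized to ACTB, GAPDH, POLR2A; bidirectional fit versus DMSO.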

[2] = read-out: BCL2L11 (gene 10018); experiment: LTEA_HepaRG_BCL2L11: Life Technologies and Expression Analysis (LTEA) Assay for Bcl-2 (BCL2L11) gene using HepaRG (AID 2283473)
Summary of the method: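 Read-out is BCL2L11 transcript level by qRT-PCR, normalized to three housekeeping genes and fitted bidirectionally against 0.5% DMSO vehicle. HepaRG cells received chemicals for 48 h in serum-free induction medium, 100 uM down in half-log dilutions.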

[3] = read-out: Apolipoprotein A-V (APOA5) gene, APOA5 (gene 116519); experiment: LTEA_HepaRG_APOA5: Life Technologies and Expression Analysis (LTEA) Assay for Apolipoprotein A-V (APOA5) gene using HepaRG (AID 2283474)
Summary of the method: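 Readout is APOA5 transcript level by qRT-PCR on Fluidigm dynamic arrays, normalized to three housekeeping genes. HepaRG cultures received chemicals for 48 h at up to 100 uM (half-log steps, 0.5% DMSO), with gain or loss scored relative to DMSO.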

[4] = read-out: Apoptosis regulator Bcl-2 (Homo sapiens) (UniProt P10415); experiment: LTEA_HepaRG_BCL2: Life Technologies and Expression Analysis (LTEA) Assay for Bcl-2 gene using HepaRG (AID 2283475)
Summary of the method: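 Differentiated HepaRG cells in serum-free induction medium were exposed for 48 h to eight half-log concentrations up to 100 uM in 0.5% DMSO, in duplicate. BCL2 mRNA was quantified by TaqMan qRT-PCR normalised to ACTB, GAPDH and POLR2A, with bidirectional fitting versus DMSO.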

[5] = read-out: Bcl-2 (BID) gene, BID (gene 637); experiment: LTEA_HepaRG_BID: Life Technologies and Expression Analysis (LTEA) Assay for Bcl-2 (BID) gene using HepaRG (AID 2283476)
Summary of the method: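 Differentiated HepaRG cells in serum-free induction medium were exposed in duplicate for 48 h to eight half-log concentrations up to 100 uM in 0.5% DMSO. BID mRNA was quantified by qRT-PCR, normalized to ACTB, GAPDH and POLR2A.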

[6] = read-out: Caspase-3 (Homo sapiens) (UniProt P42574); experiment: LTEA_HepaRG_CASP3: Life Technologies and Expression Analysis (LTEA) Assay for cysteine-aspartic acid protease (CASP3) using HepaRG (AID 2283477)
Summary of the method: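 Read-out is CASP3 mRNA level by TaqMan qRT-PCR in human HepaRG cells after 48 h chemical exposure. Eight half-log concentrations topping at 100 uM were tested in 0.5% DMSO; gain or loss was fitted relative to DMSO.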

[7] = read-out: Cytochrome P450 (CYP24A1), CYP24A1 (gene 1591); experiment: LTEA_HepaRG_CYP24A1: Life Technologies and Expression Analysis (LTEA) Assay for Cytochrome P450 (CYP24A1) using HepaRG (AID 2283478)
Summary of the method: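 HepaRG, 48 h chemical exposure, 8-pt half-log CRC from 100 uM, 0.5% DMSO vehicle, duplicates. Endpoint: CYP24A1 mRNA by Fluidigm TaqMan qRT-PCR, normalized ACTB/GAPDH/POLR2A; gain/loss fit vs DMSO.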

[8] = read-out: Cytochrome P450 (CYP1A2), CYP1A2 (gene 1544); experiment: LTEA_HepaRG_CYP1A2: Life Technologies and Expression Analysis (LTEA) Assay for Cytochrome P450 (CYP1A2) using HepaRG (AID 2283479)
Summary of the method: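 CYP1A2 transcript induction or loss, quantified by Fluidigm qRT-PCR against three housekeeping genes, was fitted bidirectionally against 0.5% DMSO controls. Human HepaRG cells received eight half-log concentrations from 100 uM over 48 h.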

[9] = read-out: cysteine-aspartic acid protease (CASP8), CASP8 (gene 841); experiment: LTEA_HepaRG_CASP8: Life Technologies and Expression Analysis (LTEA) Assay for cysteine-aspartic acid protease (CASP8) using HepaRG (AID 2283480)
Summary of the method: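 Differentiated human HepaRG cells, plated 48 h then switched to serum-free induction medium, were exposed in duplicate for 48 h to 8 half-log concentrations up to 100 uM in 0.5% DMSO. CASP8 mRNA was quantified by qRT-PCR, normalized to ACTB/GAPDH/POLR2A.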

[10] = read-out: Cytochrome P450 2C19 (Homo sapiens) (UniProt P33261); experiment: LTEA_HepaRG_CYP2C19: Life Technologies and Expression Analysis (LTEA) Assay for CYP2C19 using HepaRG (AID 2283482)
Summary of the method: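 Transcript levels of CYP2C19 were quantified by qRT-PCR after HepaRG cells were treated for 48 hours with test chemicals up to 100 uM (eight half-log concentrations, 0.5% DMSO vehicle). Gain or loss of signal was fitted relative to DMSO.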

[11] = read-out: CYP2C8 (gene 1558); experiment: LTEA_HepaRG_CYP2C8: Life Technologies and Expression Analysis (LTEA) Assay for CYP2C8 using HepaRG (AID 2283483)
Summary of the method: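 Differentiated human HepaRG cells were exposed for 48 h in serum-free induction medium to eight half-log concentrations up to 100 uM in 0.5% DMSO, in duplicate. CYP2C8 mRNA was measured by TaqMan qRT-PCR, normalized to ACTB, GAPDH and POLR2A, and fitted bidirectionally against DMSO.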

[12] = read-out: CYP2C9 (gene 1559); experiment: LTEA_HepaRG_CYP2C9: Life Technologies and Expression Analysis (LTEA) Assay for CYP2C9 using HepaRG (AID 2283484)
Summary of the method: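 Differentiated human HepaRG cells were exposed 48 h in serum-free induction medium to eight half-log concentrations up to 100 uM in 0.5% DMSO. CYP2C9 mRNA was measured by qRT-PCR, normalized to ACTB, GAPDH and POLR2A, and fitted bidirectionally against DMSO.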

[13] = read-out: CYP2E1 (gene 1571); experiment: LTEA_HepaRG_CYP2E1: Life Technologies and Expression Analysis (LTEA) Assay for CYP2E1 using HepaRG (AID 2283485)
Summary of the method: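 HepaRG cells in serum-free induction medium exposed 48 h to test chemicals, 8 half-log concentrations up to 100 uM in 0.5% DMSO, duplicate. CYP2E1 mRNA by qRT-PCR, normalized to ACTB, GAPDH, POLR2A; bidirectional fit versus DMSO.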

[14] = read-out: CYP4A11 (gene 1579); experiment: LTEA_HepaRG_CYP4A11: Life Technologies and Expression Analysis (LTEA) Assay for CYP4A11 using HepaRG (AID 2283486)
Summary of the method: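 HepaRG, 48 h chem exposure, 8 conc (100 uM top, half-log), 0.5% DMSO vehicle; qRT-PCR readout, housekeeping-gene normalized; bidirectional curve fit vs DMSO baseline.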

[15] = read-out: Cytochrome P450 3A4 (Homo sapiens) (UniProt P08684); experiment: LTEA_HepaRG_CYP3A4: Life Technologies and Expression Analysis (LTEA) Assay for CYP3A4 using HepaRG (AID 2283487)
Summary of the method: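 In a human hepatic line (HepaRG), duplicate wells were treated 48 h with up to 100 uM chemical in half-log dilutions. Endpoint: CYP3A4 mRNA induction or loss relative to 0.5% DMSO vehicle, by qRT-PCR.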

[16] = read-out: DNA damage-inducible transcript 3 (DDIT3), DDIT3 (gene 1649); experiment: LTEA_HepaRG_DDIT3: Life Technologies and Expression Analysis (LTEA) Assay for DNA damage-inducible transcript 3 (DDIT3) using HepaRG (AID 2283488)
Summary of the method: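 Differentiated human HepaRG cells in serum-free induction medium were exposed in duplicate for 48 h to 8 concentrations (top 100 uM, half-log steps, 0.5% DMSO). DDIT3 mRNA measured by TaqMan qRT-PCR, normalized to ACTB/GAPDH/POLR2A; bidirectional fit versus DMSO.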

[17] = read-out: Pro-epidermal growth factor (Homo sapiens) (UniProt P01133); experiment: LTEA_HepaRG_EGF: Life Technologies and Expression Analysis (LTEA) Assay for Epidermal growth factor (EGF) using HepaRG (AID 2283489)
Summary of the method: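 HepaRG, 48 h dosing, 100 uM top, half-log x8, 0.5% DMSO. Readout: TaqMan qRT-PCR (Fluidigm array), housekeeping-normalized. Gain or loss of signal fit vs DMSO.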

[18] = read-out: Early growth response protein 1 (EGR1) transcription factor, EGR1 (gene 1958); experiment: LTEA_HepaRG_EGR1: Life Technologies and Expression Analysis (LTEA) Assay for Early growth response protein 1 (EGR1) transcription factor using HepaRG (AID 2283490)
Summary of the method: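 Differentiated human HepaRG cells in serum-free induction medium were exposed in duplicate for 48 h to eight concentrations (top 100 uM, half-log steps) in 0.5% DMSO. EGR1 mRNA was quantified by qRT-PCR, normalized to ACTB, GAPDH and POLR2A, and fitted bidirectionally versus DMSO.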

[19] = read-out: Ezrin (EZR), EZR (gene 7430); experiment: LTEA_HepaRG_EZR: Life Technologies and Expression Analysis (LTEA) Assay for Ezrin (EZR) using HepaRG (AID 2283491)
Summary of the method: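 Gain or loss of EZR mRNA is scored relative to 0.5% DMSO in human HepaRG cultures treated 48 h with test chemicals in duplicate, eight half-log concentrations from 100 uM.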

[20] = read-out: Cytochrome P450 (CYP2B6), CYP2B6 (gene 1555); experiment: LTEA_HepaRG_CYP2B6: Life Technologies and Expression Analysis (LTEA) Assay for Cytochrome P450 (CYP2B6) using HepaRG (AID 2283481)
Summary of the method: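 HepaRG cells plated 48 h, switched to serum-free induction medium, then dosed 48 h (8 points, half-log from 100 uM, 0.5% DMSO). RNA isolated; CYP2B6 expression measured by qRT-PCR; gain or loss fitted relative to DMSO.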

Sequence of Cytochrome P450 3A4 (Homo sapiens) (P08684 whole entry, looked up): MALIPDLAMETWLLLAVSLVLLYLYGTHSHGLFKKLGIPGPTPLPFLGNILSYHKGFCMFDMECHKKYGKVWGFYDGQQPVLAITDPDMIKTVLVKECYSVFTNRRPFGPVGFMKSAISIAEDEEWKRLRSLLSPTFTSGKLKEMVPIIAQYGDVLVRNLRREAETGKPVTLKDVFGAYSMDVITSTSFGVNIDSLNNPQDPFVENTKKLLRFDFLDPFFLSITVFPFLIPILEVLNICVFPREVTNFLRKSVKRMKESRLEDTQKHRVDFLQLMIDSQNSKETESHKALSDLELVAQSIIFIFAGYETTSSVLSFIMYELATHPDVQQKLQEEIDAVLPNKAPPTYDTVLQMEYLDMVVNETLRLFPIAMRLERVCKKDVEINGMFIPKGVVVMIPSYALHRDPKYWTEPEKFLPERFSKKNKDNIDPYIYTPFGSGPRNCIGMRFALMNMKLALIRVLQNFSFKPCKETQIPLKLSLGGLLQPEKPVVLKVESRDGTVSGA
Sequence of Caspase-3 (Homo sapiens) (P42574 whole entry, looked up): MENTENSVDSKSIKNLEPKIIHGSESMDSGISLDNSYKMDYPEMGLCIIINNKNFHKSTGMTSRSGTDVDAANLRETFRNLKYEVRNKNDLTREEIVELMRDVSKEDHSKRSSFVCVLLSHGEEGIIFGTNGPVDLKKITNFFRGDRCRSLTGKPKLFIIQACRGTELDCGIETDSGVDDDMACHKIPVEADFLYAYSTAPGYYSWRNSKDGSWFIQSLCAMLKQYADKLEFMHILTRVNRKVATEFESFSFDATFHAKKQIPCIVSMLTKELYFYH
Sequence of Cytochrome P450 2C19 (Homo sapiens) (P33261 whole entry, looked up): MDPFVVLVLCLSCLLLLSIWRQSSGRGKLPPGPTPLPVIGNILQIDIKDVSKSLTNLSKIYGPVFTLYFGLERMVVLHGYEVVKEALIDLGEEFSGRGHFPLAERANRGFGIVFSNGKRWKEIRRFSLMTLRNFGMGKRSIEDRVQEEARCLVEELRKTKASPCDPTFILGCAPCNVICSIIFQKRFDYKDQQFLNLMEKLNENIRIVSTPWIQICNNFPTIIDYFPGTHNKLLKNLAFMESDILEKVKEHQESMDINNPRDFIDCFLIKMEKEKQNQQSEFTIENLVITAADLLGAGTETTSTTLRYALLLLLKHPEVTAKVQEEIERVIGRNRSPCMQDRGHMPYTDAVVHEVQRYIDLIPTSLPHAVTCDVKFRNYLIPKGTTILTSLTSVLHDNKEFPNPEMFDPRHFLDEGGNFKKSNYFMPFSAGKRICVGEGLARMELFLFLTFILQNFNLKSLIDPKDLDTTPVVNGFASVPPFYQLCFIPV
Sequence of Apoptosis regulator Bcl-2 (Homo sapiens) (P10415 whole entry, looked up): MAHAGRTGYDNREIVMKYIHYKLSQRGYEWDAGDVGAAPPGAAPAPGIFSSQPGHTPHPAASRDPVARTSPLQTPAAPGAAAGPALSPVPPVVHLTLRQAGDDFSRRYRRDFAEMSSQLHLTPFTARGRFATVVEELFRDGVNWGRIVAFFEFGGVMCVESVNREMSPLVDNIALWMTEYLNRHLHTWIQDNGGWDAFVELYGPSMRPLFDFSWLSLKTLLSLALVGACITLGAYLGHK

CC(C)(O)c1cnn2c(-c3ccc(F)c(-c4c(F)cccc4C#N)c3)cnc2n1
AC50 [1]: 12.7 µM (active)
outcome [2]: inactive
outcome [3]: inactive
outcome [4]: inactive
outcome [5]: inactive
outcome [6]: inactive
outcome [7]: inactive
AC50 [8]: 29.7 µM (active)
outcome [9]: inactive
AC50 [10]: 0.365 µM (active)
outcome [11]: inactive
AC50 [12]: 0.291 µM (active)
AC50 [13]: 4.43 µM (active)
AC50 [14]: 1.51 µM (active)
AC50 [15]: 0.263 µM (active)
outcome [16]: inactive
outcome [17]: inactive
outcome [18]: inactive
outcome [19]: inactive

OCCOCCO
outcome [1]: inactive
outcome [2]: inactive
outcome [3]: inactive
outcome [4]: inactive
outcome [5]: inactive
outcome [6]: inactive
outcome [8]: inactive
outcome [9]: inactive
AC50 [20]: 0.128 µM (active)
outcome [11]: inactive
outcome [12]: inactive
outcome [13]: inactive
outcome [14]: inactive
outcome [15]: inactive
outcome [17]: inactive
outcome [18]: inactive
outcome [19]: inactive

CC(O)CCO (stereo unspecified)
outcome [1]: inactive
outcome [2]: inactive
outcome [3]: inactive
outcome [4]: inactive
outcome [5]: inactive
outcome [6]: inactive
outcome [8]: inactive
outcome [9]: inactive
outcome [20]: inactive
outcome [11]: inactive
outcome [12]: inactive
outcome [13]: inactive
outcome [14]: inactive
outcome [15]: inactive
outcome [16]: inactive
outcome [17]: inactive
outcome [19]: inactive

OCCCl
outcome [1]: inactive
outcome [2]: inactive
outcome [3]: inactive
outcome [4]: inactive
outcome [5]: inactive
outcome [6]: inactive
outcome [7]: inactive
outcome [8]: inactive
outcome [9]: inactive
AC50 [20]: 50 µM (active)
outcome [11]: inactive
outcome [12]: inactive
outcome [13]: inactive
outcome [14]: inactive
outcome [15]: inactive
outcome [16]: inactive
outcome [17]: inactive
outcome [19]: inactive

c1ccc2c(c1)oc1ccccc12
outcome [1]: inactive
outcome [2]: inactive
outcome [3]: inactive
outcome [4]: inactive
outcome [5]: inactive
outcome [6]: inactive
outcome [7]: inactive
AC50 [8]: 50 µM (active)
outcome [9]: inactive
AC50 [20]: 0.0679 µM (active)
outcome [10]: inactive
outcome [11]: inactive
outcome [12]: inactive
outcome [13]: inactive
outcome [14]: inactive
outcome [15]: inactive
outcome [16]: inactive
outcome [17]: inactive
outcome [18]: inactive
outcome [19]: inactive

O=P(OCCCl)(OCCCl)OCCCl
outcome [1]: inactive
outcome [2]: inactive
outcome [3]: inactive
outcome [4]: inactive
outcome [5]: inactive
outcome [6]: inactive
outcome [8]: inactive
outcome [9]: inactive
AC50 [20]: 10.2 µM (active)
outcome [10]: inactive
outcome [11]: inactive
outcome [12]: inactive
AC50 [13]: 25.7 µM (active)
outcome [14]: inactive
outcome [15]: inactive
outcome [17]: inactive
outcome [19]: inactive

CCCSC(=O)N(CCC)CCC
outcome [1]: inactive
outcome [2]: inactive
outcome [3]: inactive
outcome [4]: inactive
outcome [5]: inactive
outcome [6]: inactive
outcome [7]: inactive
outcome [8]: inactive
outcome [9]: inactive
AC50 [20]: 50 µM (active)
outcome [10]: inactive
outcome [11]: inactive
outcome [12]: inactive
outcome [13]: inactive
outcome [14]: inactive
outcome [15]: inactive
outcome [17]: inactive
outcome [19]: inactive

— PubChem BioAssay (EPA / NIEHS)
